Here are results for 5 compounds from PubChem BioAssay.

Experiment [1] can be described thus: yeast TOR pathway RPL19A-GFP modulators, primary screen, cell-based, S. cerevisiae, multiplex flow cytometry (AID 1862; in the data active means percent of DMSO control GFP below about 86%;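 further: lower values mimic rapamycin by blocking the RPL19A rise seen in DMSO cells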). To be noted: S. cerevisiae RPL19A-GFP strain, flow cytometry fluorescence, 3 h; at 10 µM; stronger effect = lower value.
Experiment [2] is described as follows: modulators of MEP2-GFP levels in yeast, primary screen, S. cerevisiae, multiplex flow cytometry (AID 1867;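 active means GFP response, as percent of the DMSO control, above the screen-wide mean plus 3 SD, about 139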;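 further: median GFP channel fluorescence of barcode-gated MEP2-GFP cells measured by flow cytometry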). To be noted: S. cerevisiae MEP2-GFP strain, 3 h, at 10 µM, stronger effect = higher value, 100% means same as DMSO wells. A general note: A flow cytometer gives signals particle by particle.
Experiment [3] is described as follows: modulators of CIT2-GFP expression in yeast, primary screen, S. cerevisiae, GFP fusion, multiplex flow cytometry (AID 1870;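 active means percent response above a set limit, the screen-wide mean plus 3 SD, cut at about 130% in these data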;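 further: barcoded CIT2-GFP strain pooled with four other GFP strains with rapamycin as positive control; median GFP fluorescence per well over plate mean of DMSO wells so 100% = DMSO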). To be noted: 3 h, at 10 µM, stronger effect = higher value.
Experiment [4] is described as follows: modulators of LAP4-GFP expression in yeast, primary screen, S. cerevisiae, multiplex flow cytometry (AID 1873;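 active means GFP signal, as percent of the solvent control, above the screen mean plus 3 SD, about 149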). To be noted: 3 h, at 10 µM, stronger effect = higher value.
Experiment [5] can be described thus: modulators of AGP1-GFP expression in yeast TOR pathway, primary screen, cell-based, multiplex flow cytometry, S. cerevisiae (AID 1887;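 active means GFP signal above the screen-wide mean plus 3 SD, that is over about 124.5% of the solvent control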;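 further: AGP1-GFP fusion strain of S. cerevisiae within a five-strain barcoded multiplex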). To be noted: 3 h, at 10 µM, stronger effect = higher value.
A short description of experiment [6]: inhibitors of CD8+ T cell-vesicle binding, pilot screen, LFA-1/ICAM-1 modulator project, MLPCN validation set, flow cytometry (AID 2523).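 On vesicle binding response: mean PE anti-B7-1 fluorescence of CD8+ cells relative to row control; 100% = QL9-loaded vesicles with DMSO vehicle in the same plate row.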 Conditions: 2C mouse CD8+ T cells, at 7 µM, stronger effect = lower value; double positive events: measured here: CD8+/vesicle+ event percentage.
For experiment [7], the target named is Integrin beta-1 (Homo sapiens) + Integrin alpha-4 (Homo sapiens) (UniProt P13612+P05556). Kind of experiment: inhibition of HUTS-21 binding to VLA-4, pilot screen, VLA-4 allosteric modulator project, U937 cells, HUTS-21 mAb, flow cytometry, validation set (AID 2674;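 active means inhibition above 50%, about 3 SD of the validation set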;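 further: antibody binding induced by the VLA-4 ligand LDV present at three times its Kd; 0% = LDV ligand with antibody and no compound and 100% = antibody without LDV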). Conditions: HUTS-21 LIBS mAb binding, at 6.7 µM, stronger effect = higher value, binding induced by LDV ligand.
Integrin beta-1 (Homo sapiens) + Integrin alpha-4 (Homo sapiens), sequence (P05556 whole entry, looked up): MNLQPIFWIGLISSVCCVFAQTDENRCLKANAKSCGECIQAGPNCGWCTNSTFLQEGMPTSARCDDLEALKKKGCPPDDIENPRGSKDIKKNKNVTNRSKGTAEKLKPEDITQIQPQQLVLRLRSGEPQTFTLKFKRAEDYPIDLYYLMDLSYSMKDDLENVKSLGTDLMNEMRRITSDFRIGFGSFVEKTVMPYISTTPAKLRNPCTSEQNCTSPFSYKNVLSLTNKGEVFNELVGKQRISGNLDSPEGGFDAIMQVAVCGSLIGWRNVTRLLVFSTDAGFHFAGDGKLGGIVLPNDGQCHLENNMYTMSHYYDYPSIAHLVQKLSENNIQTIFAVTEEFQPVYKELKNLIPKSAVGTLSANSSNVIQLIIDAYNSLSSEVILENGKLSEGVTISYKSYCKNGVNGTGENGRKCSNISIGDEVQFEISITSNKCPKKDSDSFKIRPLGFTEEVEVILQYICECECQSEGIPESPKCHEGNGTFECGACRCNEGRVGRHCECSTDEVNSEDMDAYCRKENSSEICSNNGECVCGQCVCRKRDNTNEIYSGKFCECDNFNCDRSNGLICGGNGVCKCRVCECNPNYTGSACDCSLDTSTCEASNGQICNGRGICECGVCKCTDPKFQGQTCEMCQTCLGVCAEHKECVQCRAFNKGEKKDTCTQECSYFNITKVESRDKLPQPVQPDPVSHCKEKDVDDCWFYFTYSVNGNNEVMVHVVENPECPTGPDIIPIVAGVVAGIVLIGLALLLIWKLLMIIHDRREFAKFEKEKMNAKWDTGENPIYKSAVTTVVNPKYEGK
Integrin beta-1 (Homo sapiens) + Integrin alpha-4 (Homo sapiens), sequence (P13612 whole entry, looked up): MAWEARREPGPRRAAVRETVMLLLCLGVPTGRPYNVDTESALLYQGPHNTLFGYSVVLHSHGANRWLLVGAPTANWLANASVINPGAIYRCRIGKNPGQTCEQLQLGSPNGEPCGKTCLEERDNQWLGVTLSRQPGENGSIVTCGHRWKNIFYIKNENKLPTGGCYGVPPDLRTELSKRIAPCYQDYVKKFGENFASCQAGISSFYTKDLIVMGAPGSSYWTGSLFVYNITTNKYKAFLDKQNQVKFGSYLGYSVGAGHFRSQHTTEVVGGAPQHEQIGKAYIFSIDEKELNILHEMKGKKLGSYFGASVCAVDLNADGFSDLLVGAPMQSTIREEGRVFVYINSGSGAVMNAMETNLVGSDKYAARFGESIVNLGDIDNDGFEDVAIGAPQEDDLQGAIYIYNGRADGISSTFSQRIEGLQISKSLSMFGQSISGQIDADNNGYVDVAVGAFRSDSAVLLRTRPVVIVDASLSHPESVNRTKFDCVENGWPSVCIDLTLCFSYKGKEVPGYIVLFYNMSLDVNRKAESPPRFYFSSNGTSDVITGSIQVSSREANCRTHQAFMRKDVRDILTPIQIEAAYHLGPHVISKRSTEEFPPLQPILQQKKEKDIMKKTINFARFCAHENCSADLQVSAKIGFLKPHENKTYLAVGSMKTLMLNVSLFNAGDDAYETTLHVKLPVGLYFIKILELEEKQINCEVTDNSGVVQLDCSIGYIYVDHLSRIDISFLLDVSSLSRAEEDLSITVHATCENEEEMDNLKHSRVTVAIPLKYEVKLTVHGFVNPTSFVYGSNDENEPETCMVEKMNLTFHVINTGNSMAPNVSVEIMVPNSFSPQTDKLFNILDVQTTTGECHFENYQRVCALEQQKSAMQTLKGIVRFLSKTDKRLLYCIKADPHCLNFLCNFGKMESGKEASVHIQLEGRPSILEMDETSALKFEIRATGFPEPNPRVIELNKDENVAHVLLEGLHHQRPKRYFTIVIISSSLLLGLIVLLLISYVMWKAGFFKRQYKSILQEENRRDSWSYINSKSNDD

Experiment [8] can be described thus: superoxide lowering in aged yeast cells, pilot screen, validation compound set (AID 2706;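 active means superoxide response below 65% of plate, a cut near 3 SD across the whole screen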;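 further: yeast exposed to compound for one week at 30 degrees C before staining; 100% = mean of all compound wells on the same plate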). To be noted: S. cerevisiae aging, superoxide DHE fluorescence; at 10 µM; stronger effect = lower value.
Experiment [9] deals with Beta-adrenergic receptor kinase 1 (Homo sapiens) (UniProt P25098). Kind of experiment: GRK2 binders displacing RNA aptamer, biochemical, validation, human GRK2, bead flow cytometry (AID 488806;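 active means aptamer binding inhibition above 30%, about 3 SD of noise from non-fluorescent compounds; inactive means inhibition at or below 30%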). To be noted: bead-bound GRK2, FAM-aptamer displacement, at 10 µM, stronger effect = higher value.
Beta-adrenergic receptor kinase 1 (Homo sapiens), sequence (P25098 whole entry, looked up): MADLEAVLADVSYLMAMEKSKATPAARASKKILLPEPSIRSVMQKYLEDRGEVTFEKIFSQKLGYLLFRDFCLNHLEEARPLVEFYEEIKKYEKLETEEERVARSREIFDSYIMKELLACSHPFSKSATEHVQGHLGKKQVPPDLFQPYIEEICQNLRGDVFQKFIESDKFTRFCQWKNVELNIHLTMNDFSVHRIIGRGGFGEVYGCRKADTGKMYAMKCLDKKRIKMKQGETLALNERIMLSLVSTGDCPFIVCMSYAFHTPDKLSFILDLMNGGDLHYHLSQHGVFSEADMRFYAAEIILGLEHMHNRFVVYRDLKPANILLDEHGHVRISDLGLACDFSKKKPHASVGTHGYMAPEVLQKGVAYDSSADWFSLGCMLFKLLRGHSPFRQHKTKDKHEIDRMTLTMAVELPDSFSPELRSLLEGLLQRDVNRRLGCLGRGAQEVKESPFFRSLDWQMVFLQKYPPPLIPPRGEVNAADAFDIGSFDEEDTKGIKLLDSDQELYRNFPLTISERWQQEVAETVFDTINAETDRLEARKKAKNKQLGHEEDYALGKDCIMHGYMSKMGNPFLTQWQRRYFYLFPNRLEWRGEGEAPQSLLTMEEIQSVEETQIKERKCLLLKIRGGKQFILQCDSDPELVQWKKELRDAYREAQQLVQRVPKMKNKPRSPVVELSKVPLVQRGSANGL
Experiment [10] has as its target Beta-2 adrenergic receptor (Homo sapiens) (UniProt P07550). As to the kind of experiment: beta2AR agonists driving receptor internalization, pilot screen, cell-based, FAP fluorogen, flow cytometry, validation set (AID 504459;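 active means percent response above 42, roughly 3 SD of non-fluorescent test compounds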;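 further: agonist-driven loss of surface beta2AR via internalization measured by FAP dye flow cytometry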). To be noted: Am2.2-beta2AR cells, FAP surface receptor flow cytometry; at 10 µM; stronger effect = higher value.
The target of experiment [11] is AP-2 complex subunit beta (Homo sapiens) (UniProt P63010). Kind of experiment: inhibitors of arrestin peptide binding to AP2, pilot screen, biochemical, validation set, GST-AP2 beads, flow cytometry (AID 504541;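 active means inhibition above 54%, about 3 SD of non-fluorescent compounds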;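 further: AP2 carries R879A mutation and is captured from E. coli lysate; bead-bound FITC arrestin peptide fluorescence measuring arrestin peptide binding to AP2; 0% = DMSO wells and 100% = excess unlabeled arrestin peptide control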). Conditions: FITC arrestin peptide, at 10 µM, stronger effect = higher value, AP2 beta2 appendage fragment, R879A mutant.
AP-2 complex subunit beta (Homo sapiens), sequence (P63010 whole entry, looked up, the tested form may be a part, one chain of several): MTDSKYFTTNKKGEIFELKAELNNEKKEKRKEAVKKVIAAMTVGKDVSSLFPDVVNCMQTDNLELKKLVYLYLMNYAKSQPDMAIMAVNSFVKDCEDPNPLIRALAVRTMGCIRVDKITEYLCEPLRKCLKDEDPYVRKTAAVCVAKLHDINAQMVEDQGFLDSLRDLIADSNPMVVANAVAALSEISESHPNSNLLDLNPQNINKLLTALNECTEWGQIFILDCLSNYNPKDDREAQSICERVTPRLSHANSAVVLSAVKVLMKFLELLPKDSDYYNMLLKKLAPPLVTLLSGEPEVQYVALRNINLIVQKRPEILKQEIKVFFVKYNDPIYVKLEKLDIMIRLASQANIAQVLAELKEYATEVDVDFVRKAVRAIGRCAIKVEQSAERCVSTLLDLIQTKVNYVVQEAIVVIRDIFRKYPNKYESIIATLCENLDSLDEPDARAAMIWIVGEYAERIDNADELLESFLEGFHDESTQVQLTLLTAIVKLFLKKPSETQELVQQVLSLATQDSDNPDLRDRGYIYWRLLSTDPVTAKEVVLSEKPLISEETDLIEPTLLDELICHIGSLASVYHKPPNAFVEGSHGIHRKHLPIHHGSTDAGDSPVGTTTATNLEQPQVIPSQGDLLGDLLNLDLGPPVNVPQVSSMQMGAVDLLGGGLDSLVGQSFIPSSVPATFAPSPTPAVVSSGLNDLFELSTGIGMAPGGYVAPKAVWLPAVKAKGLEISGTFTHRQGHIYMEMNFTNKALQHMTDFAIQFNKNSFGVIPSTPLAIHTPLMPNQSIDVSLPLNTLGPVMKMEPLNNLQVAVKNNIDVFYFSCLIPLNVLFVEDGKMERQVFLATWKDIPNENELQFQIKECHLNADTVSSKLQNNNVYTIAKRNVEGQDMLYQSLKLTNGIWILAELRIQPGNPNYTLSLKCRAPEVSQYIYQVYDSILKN
A short description of experiment [12]: yeast V-ATPase proton transport modulators, S. cerevisiae, pHLuorin, HTS validation (AID 504600; in the data active means response above about 15%;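 further: plate controls were DMSO for no effect and reference compound for full effect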). Conditions: S. cerevisiae pHLuorin cytosolic pH, at 10 µM, stronger effect = higher value.
In experiment [13] the test system is anti-desmoglein-3 scFv antibody binding to human DSG3. As to the kind of experiment: inhibitors of anti-DSG3 scFv binding to DSG3, pilot screen, biochemical, validation compound set, bead-based, flow cytometry (AID 588368;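 active means binding below the plate cutoff, the plate median minus 3 SD, with a reading above zero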;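 further: signal is the median channel fluorescence of bead-bound GFP antibody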). To be noted: Protein G beads, DSG3-Fc, scFv-GFP binding, at 10 µM, stronger effect = lower value.
Experiment [14] in a line: inhibitors of fungal efflux pumps CDR1, CDR2, MDR1, pilot screen, validation compound set, multiplex, phenotypic (AID 588506;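 active means efflux inhibition above 0.42, the validation set average plus 4 SD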;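 further: Nile Red retained in cells so higher fluorescence means more efflux inhibition; 0 = negative control wells and 1 = enniatin B 25 µM full block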). Conditions: S. cerevisiae pump-expressing triplex, Nile Red efflux flow cytometry; at 10 µM; stronger effect = higher value; the pumps come from Candida albicans.
Experiment [15] concerns the target ATP-binding cassette sub-family B member 6 (Homo sapiens) (UniProt Q9NP58). Kind of experiment: ABCB6 transporter inhibitors, pilot screen, K562-ABCB6 cells, flow cytometry, validation set (AID 588550;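 active means inhibition above the screen-wide mean plus 3 SD, about 51%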;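 further: 0% = DMSO wells and 100% = benzethonium chloride 70 µM positive control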). To be noted: K562-ABCB6 porphyrin accumulation, 1 h, at 10 µM, stronger effect = higher value.
The nature of experiment [16]: promoters of myeloid differentiation in arrested cells, primary screen, cell-based, GFP/MAC1 double positive, flow cytometry, validation set (AID 588685;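 active means differentiation response of at least 50%, scaled between solvent and reference control, from cells with both markers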;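 further: compound exposure lasts four days before antibody staining and flow analysis; 0% = DMSO wells and 100% = 5 µM fulvestrant positive control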). Conditions: ER-HoxA9 marrow cells, stronger effect = higher value, normalized: vehicle 0, fulvestrant 100.

Records with an inconclusive call do not appear. Active and inactive are the calls of the source.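 How the source made its calls, unless noted: active means response below a set limit, under 55% cells CD8-positive and vesicle-bound, and CD8 cells' 90th-percentile brightness under 279; inactive means the rest.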

ATP-binding cassette sub-family B member 6 (Homo sapiens), sequence (Q9NP58 whole entry, looked up): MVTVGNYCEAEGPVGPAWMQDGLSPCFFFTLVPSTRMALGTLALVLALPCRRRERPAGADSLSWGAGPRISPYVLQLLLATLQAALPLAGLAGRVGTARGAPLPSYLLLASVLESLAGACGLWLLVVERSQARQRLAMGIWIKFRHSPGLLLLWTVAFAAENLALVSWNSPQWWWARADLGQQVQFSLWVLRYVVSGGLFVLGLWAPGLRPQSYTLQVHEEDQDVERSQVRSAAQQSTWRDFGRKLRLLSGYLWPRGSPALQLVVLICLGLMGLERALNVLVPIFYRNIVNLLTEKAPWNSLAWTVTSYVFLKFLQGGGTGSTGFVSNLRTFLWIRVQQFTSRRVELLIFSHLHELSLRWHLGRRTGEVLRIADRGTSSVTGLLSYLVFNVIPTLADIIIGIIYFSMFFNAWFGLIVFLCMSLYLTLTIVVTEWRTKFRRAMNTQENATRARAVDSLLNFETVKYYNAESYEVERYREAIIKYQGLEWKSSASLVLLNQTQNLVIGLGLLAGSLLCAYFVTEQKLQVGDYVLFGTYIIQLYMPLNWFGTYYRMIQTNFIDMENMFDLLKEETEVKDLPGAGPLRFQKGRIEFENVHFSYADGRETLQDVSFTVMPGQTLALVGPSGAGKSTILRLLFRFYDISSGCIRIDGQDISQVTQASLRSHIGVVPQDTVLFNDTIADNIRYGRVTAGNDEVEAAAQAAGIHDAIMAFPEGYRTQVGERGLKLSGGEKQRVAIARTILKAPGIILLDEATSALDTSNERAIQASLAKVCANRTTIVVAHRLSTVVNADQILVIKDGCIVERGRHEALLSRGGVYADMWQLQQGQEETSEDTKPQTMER
Beta-2 adrenergic receptor (Homo sapiens), sequence (P07550 whole entry, looked up): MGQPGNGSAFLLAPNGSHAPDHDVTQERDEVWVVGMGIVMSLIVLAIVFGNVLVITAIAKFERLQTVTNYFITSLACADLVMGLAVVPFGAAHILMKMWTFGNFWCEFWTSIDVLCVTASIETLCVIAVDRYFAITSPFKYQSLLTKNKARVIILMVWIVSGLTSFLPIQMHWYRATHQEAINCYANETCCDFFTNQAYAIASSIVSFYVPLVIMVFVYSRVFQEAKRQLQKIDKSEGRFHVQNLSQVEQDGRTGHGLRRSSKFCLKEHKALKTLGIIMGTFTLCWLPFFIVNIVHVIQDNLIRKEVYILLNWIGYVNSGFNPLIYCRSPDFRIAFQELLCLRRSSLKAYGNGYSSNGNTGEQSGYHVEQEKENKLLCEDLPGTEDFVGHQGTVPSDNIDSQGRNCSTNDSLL

Regarding `Cc1ccc2c(ccc(=S)n2C)c1`, the percent of DMSO control GFP in experiment [1] is 103% (inactive). Besides, the GFP response vs DMSO in [2] is 97.2% (inactive); in experiment [4] it was 93.3% (inactive). In addition, the percent response of DMSO control in experiment [3] is 115% (inactive). The GFP response, % of DMSO in experiment [5] is 102% (inactive). In addition, the double positive events in [6] amounted to 54.1%. Further, the vesicle binding response in experiment [6] is 44.4% (active). Further, the results for the inhibition in experiment [7], in experiment [11] and in experiment [15] were 7.85% (inactive), -3.91% (inactive) and 19% (inactive), respectively. Also, in [8], the superoxide response (% of plate) was 87.8% (inactive). Moreover, the aptamer binding inhibition in experiment [9] was 4% (inactive). Also, the response was -14% (inactive) in experiment [10] and 0.7% (inactive) in [12]. In addition, the binding (% of control) in experiment [13] was 97.7% (inactive). The efflux inhibition (fraction of control) in experiment [14] is -0.01 (inactive). Further, the differentiation response in experiment [16] was 1.22% (inactive).
For `COc1cc(NC(=S)NN2CCN(C)CC2)cc(OC)c1OC`, in experiment [1], the percent of DMSO control GFP was 105% (inactive). For the same compound, the values for the GFP response vs DMSO in experiment [2] and in [4] were 108% (inactive) and 92% (inactive), respectively. For the same compound, the percent response of DMSO control in experiment [3] was 116% (inactive). The GFP response, % of DMSO in experiment [5] is 106% (inactive). In experiment [6], this compound gave a double positive events of 62.3%. The vesicle binding response in experiment [6] is 240% (inactive). Besides, the values for the inhibition in experiment [7], in experiment [11] and in experiment [15] were 7.85% (inactive), -10.5% (inactive) and 13% (inactive), respectively. The superoxide response (% of plate) in experiment [8] is 91.4% (inactive). In addition, in experiment [9], the aptamer binding inhibition was 3% (inactive). The results for the response in experiment [10] and in experiment [12] were -10.5% (inactive) and 2.58% (inactive), respectively. Also, the binding (% of control) in experiment [13] was 105% (inactive). Moreover, the efflux inhibition (fraction of control) in experiment [14] was -0.04 (inactive). In addition, the differentiation response in experiment [16] is 5.13% (inactive).
Regarding `O=C(NC(=S)Nc1ccc(N2CCN(C(=O)c3ccccc3)CC2)cc1)c1cccs1`, in experiment [1], the percent of DMSO control GFP was 96.3% (inactive). Besides, the GFP response vs DMSO in experiment [2] was 126% (inactive); in experiment [4] it was 77% (inactive). The percent response of DMSO control in experiment [3] was 116% (inactive). Moreover, the GFP response, % of DMSO in experiment [5] was 96.1% (inactive). Further, in experiment [6], the double positive events amounted to 51.4%. For the same compound, the vesicle binding response in experiment [6] was 106% (inactive). Besides, the inhibition in experiment [7] is -4.21% (inactive); in experiment [11], -3.24% (inactive); in experiment [15], 13% (inactive). Besides, the superoxide response (% of plate) in experiment [8] is 101% (inactive). Moreover, in [9], the aptamer binding inhibition was 0% (inactive). Besides, the response is -15.7% (inactive) in [10] and 1.01% (inactive) in experiment [12]. Also, the binding (% of control) in experiment [13] is 107% (inactive). Further, the efflux inhibition (fraction of control) in experiment [14] was -0.28 (inactive). Also, the differentiation response in experiment [16] is -0.82% (inactive).
Turning to `CC1(C)C(=O)OC(C(=O)c2ccc(Cl)cc2)C(C)(C)C1=O` (stereo not given), the percent of DMSO control GFP in experiment [1] is 103% (inactive). The GFP response vs DMSO in [2] is 90.9% (inactive); in experiment [4], 97.3% (inactive). The percent response of DMSO control in experiment [3] was 107% (inactive). In addition, the GFP response, % of DMSO in [5] is 103% (inactive). The same compound returned a double positive events in experiment [6] of 66.1%. Also, the vesicle binding response in experiment [6] was 261% (inactive). Further, the inhibition was -11.9% (inactive) in experiment [7], -10.6% (inactive) in [11] and -4% (inactive) in [15]. Moreover, the superoxide response (% of plate) in experiment [8] is 104% (inactive). In addition, the aptamer binding inhibition in experiment [9] was 2% (inactive). Moreover, the values for the response in experiment [10] and in experiment [12] were -5.23% (inactive) and -4.25% (inactive), respectively. Further, the binding (% of control) in experiment [13] was 99.3% (inactive). In addition, in experiment [14], the efflux inhibition (fraction of control) is -0.01 (inactive). The differentiation response in experiment [16] is -4.64% (inactive).
For the compound `COc1cc(C(=S)N(C)C)ccc1O`, the percent of DMSO control GFP in [1] was 107% (inactive). In addition, the GFP response vs DMSO in experiment [2] is 104% (inactive); in experiment [4] it was 92.6% (inactive). Also, the percent response of DMSO control in experiment [3] was 113% (inactive). For the same compound, the GFP response, % of DMSO in experiment [5] was 116% (inactive). For the same compound, the double positive events in experiment [6] came to 62.6%. The vesicle binding response in experiment [6] is 115% (inactive). The inhibition in [7] is -11.8% (inactive); in experiment [11], -1.41% (inactive); in [15], -8% (inactive). In addition, the superoxide response (% of plate) in [8] is 92.7% (inactive). For the same compound, in experiment [9], the aptamer binding inhibition is -1% (inactive). Moreover, the results for the response in [10] and in experiment [12] were 8.54% (inactive) and 3.06% (inactive), respectively. Also, the binding (% of control) in [13] was 101% (inactive). Also, the efflux inhibition (fraction of control) in [14] was -0.005 (inactive). Also, the differentiation response in experiment [16] is 15.9% (inactive).

The term inhibition denotes the change of the read-out against control, counted positive when it falls.
